Among the data in the supplement of paper PMC6555819 are PBM binding z-score values, retold here.

Common to all, as to assay: PBM binding z-score (relative to random genomic background probes); higher = stronger binding; sequences stand for … in GC…GCGATTGACAGCGTAGAATGAAGG
Assay [1] has as its system RARb homodimer (NR concentration 270 nM). In outline:
(§1)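 For binding z-scores, the reference was random background probes on custom Agilent 4×180K protein-binding microarrays. These arrays were incubated 1 h with ligand-free nuclear receptor dimers in PBS pH 7.4, 2% milk, 0.02% Triton X-100, 1 mM DTT, 0.2 mg/mL BSA and 0.4 mg/ml salmon testes DNA. Fluorescence was scanned after antibody detection of each partner (one per run) and regression-normalized.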

For assay [2], the system named is RARg:RXRa (NR concentration 270 nM, RXRa partner concentration 90 nM). In outline: as §1
Assay [3] deals with RARg homodimer (NR concentration 270 nM). In outline:
as §1

The subject of assay [4] is RXRa DBDmut IVT, anti-RXR (DBD mutation: RXRa K156A/R161A, NR concentration 90 nM). In outline: as §1
The test system of assay [5] is RXRa homodimer (NR concentration 180 nM). Summed up:
as §1

The subject of assay [6] is THRa:RXRa (NR concentration 90 nM, RXRa partner concentration 90 nM). In outline:
as §1

The subject of assay [7] is THRa homodimer (NR concentration 90 nM). Summed up: as §1
The test system of assay [8] is VDR homodimer (NR concentration 270 nM). In outline:
as §1

On to CCAGACATGTGAAAGGTAACTCAGTCTGGTACGC, for which the PBM binding z-score in assay [1] was determined as 0.0662; in assay [2], 0.308; in assay [3], 0.362; in assay [4], 0.289; in assay [5] it was 0.767; in assay [6] it was 0.162. Besides, the PBM binding z-score is -0.146 in assay [7] and 0.204 in assay [8].
In the case of TAGCCTAGGTCATTCAGGGGCCAGTATCGAAAGC, the PBM binding z-score in assay [1] was 3.55; in assay [2], 5.82; in assay [3] it was 4.73; in assay [4], 1.96; in assay [5], 3.05; in assay [6], 3.47. The PBM binding z-score was determined as 0.885 in assay [7] and 1.48 in assay [8].
With CCTAGCAGGCCAGGCTCACTCAAGCATTTCGCTT, the PBM binding z-score in assay [1] was -0.944; in assay [2], -0.644; in assay [3], -0.705; in assay [4], 0.0454; in assay [5] it was -0.649; in assay [6], -0.789. The values for the PBM binding z-score in assay [7] and in assay [8] were -0.705 and -0.911, respectively.
Turning to CGTAGCAGGCCAATCTGGGTCACTCAAGGCTTGA, the PBM binding z-score is 1.95 in assay [1]; 0.96 in assay [2]; 1.26 in assay [3]; 0.317 in assay [4]; 0.616 in assay [5]; 3.65 in assay [6]. Besides, the PBM binding z-score in assay [7] was 0.645; in assay [8], -0.295.
Take TATACAGGGTCAAAGGCAAGAGTACGAATGTCGA: the PBM binding z-score stood at 3.28 in assay [1]; 5.58 in assay [2]; 5.01 in assay [3]; 3.09 in assay [4]; 6.4 in assay [5]; 3.48 in assay [6]. The PBM binding z-score stood at 1.05 in assay [7] and 3.39 in assay [8].
For ATCTCTAGGTAAAAGTTCAGTGGATCCCGAGGAT, the PBM binding z-score in assay [1] turned out to be 2.32; in assay [2], 2.02; in assay [3], 2.08; in assay [4], 0.861; in assay [5], 1.53; in assay [6], 1.2. For the same sequence, the PBM binding z-score in assay [7] stood at 0.272; in assay [8] it was 1.72.
With CGTCAAAGTGCAACTAAGGTAACGTAAAGCACGC, the PBM binding z-score was 1.18 in assay [1]; 1.58 in assay [2]; 1.59 in assay [3]; 1.13 in assay [4]; 0.815 in assay [5]; 4.99 in assay [6]. In addition, the PBM binding z-score is 1.18 in assay [7] and 0.128 in assay [8].
